# B1: unnamed (peptide)
# chain: ALFRLSFFFPLDPAY
# B2: unnamed (peptide)
# chain: RVTRKRPREPKSTND
# B3: unnamed (peptide)
# chain: RRASLFPRDPKRLRP
# Biological target: SpBzz1-D2
# Experiment: SPOT peptide array binding signal intensity (averaged, normalized) (arbitrary units (background-subtracted, floor 0; scale differs between SH3 domains)); higher = stronger binding of the SH3 domain to the peptide
# Outline: (§1)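 Binding signal is given in arbitrary units that differ between domains and is the normalized, background-subtracted spot intensity averaged across replicates. Each GST-SH3 fusion from one of four yeast species was made in E. coli BL21(DE3), purified on glutathione Sepharose and incubated at 10 μg/ml overnight at 4°C on cellulose-bound synthetic 15-mer peptides in which cysteines were replaced by serines. Detection used anti-GST antibody, an HRP anti-mouse secondary and luminol, followed by imaging and Genespotter quantification.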
row,Binder,SPOT peptide array binding signal intensity
1,B1,6.5
2,B3,≤ 0

# Biological target: SpCyk3
# Experiment: as above
# Outline: as §1
row,Binder,SPOT peptide array binding signal intensity
1,B1,55
2,B3,1

# Biological target: SpHof1
# Experiment: as above
# Outline: as §1
row,Binder,SPOT peptide array binding signal intensity
1,B1,844
2,B3,184

# Biological target: SpHof1-2
# Experiment: as above
# Outline: as §1
row,Binder,SPOT peptide array binding signal intensity
1,B1,230
2,B3,44.5

# Biological target: SpHof1-3
# Experiment: as above
# Outline: as §1
row,Binder,SPOT peptide array binding signal intensity
1,B1,1850
2,B3,352

# Biological target: SpHse1
# Experiment: as above
# Outline: as §1
row,Binder,SPOT peptide array binding signal intensity
1,B1,2380
2,B3,420

# Biological target: SpLsb1
# Experiment: as above
# Outline: as §1
row,Binder,SPOT peptide array binding signal intensity
1,B1,15.5
2,B3,4.25

# Biological target: SpLsb4
# Experiment: as above
# Outline: as §1
row,Binder,SPOT peptide array binding signal intensity
1,B1,463
2,B3,98

# Biological target: SpMyo1
# Experiment: as above
# Outline: as §1
row,Binder,SPOT peptide array binding signal intensity
1,B1,91
2,B3,2

# Biological target: SpNbp2
# Experiment: as above
# Outline: as §1
row,Binder,SPOT peptide array binding signal intensity
1,B1,2350
2,B3,348

# Biological target: SpPex13
# Experiment: as above
# Outline: as §1
row,Binder,SPOT peptide array binding signal intensity
1,B1,565
2,B3,17

# Biological target: SpRvs167
# Experiment: as above
# Outline: as §1
row,Binder,SPOT peptide array binding signal intensity
1,B1,131
2,B3,11.3

# Biological target: SpSla1-D1-D2
# Experiment: as above
# Outline: as §1
row,Binder,SPOT peptide array binding signal intensity
1,B1,8
2,B3,≤ 0

# Biological target: SpSla1-D3
# Experiment: as above
# Outline: as §1
row,Binder,SPOT peptide array binding signal intensity
1,B1,192
2,B3,19

# Biological target: AgAbp1
# Experiment: as above
# Outline: as §1
row,Binder,SPOT peptide array binding signal intensity
1,B2,86
2,B3,89.5

# Biological target: AgBbc1
# Experiment: as above
# Outline: as §1
row,Binder,SPOT peptide array binding signal intensity
1,B2,146
2,B3,87.5

# Biological target: AgBem1-D1
# Experiment: as above
# Outline: as §1
row,Binder,SPOT peptide array binding signal intensity
1,B2,322
2,B3,169

# Biological target: AgBzz1-D1
# Experiment: as above
# Outline: as §1
row,Binder,SPOT peptide array binding signal intensity
1,B2,18
2,B3,87

# Biological target: AgBzz1-D2
# Experiment: as above
# Outline: as §1
row,Binder,SPOT peptide array binding signal intensity
1,B2,31
2,B3,49

# Biological target: AgCyk3
# Experiment: as above
# Outline: as §1
row,Binder,SPOT peptide array binding signal intensity
1,B2,3
2,B3,3

# Biological target: AgFus1
# Experiment: as above
# Outline: as §1
row,Binder,SPOT peptide array binding signal intensity
1,B2,300
2,B3,223

# Biological target: AgHof1
# Experiment: as above
# Outline: as §1
row,Binder,SPOT peptide array binding signal intensity
1,B2,64.5
2,B3,22.2

# Biological target: AgHse1
# Experiment: as above
# Outline: as §1
row,Binder,SPOT peptide array binding signal intensity
1,B2,606
2,B3,1070

# Biological target: AgLsb1
# Experiment: as above
# Outline: as §1
row,Binder,SPOT peptide array binding signal intensity
1,B2,3
2,B3,1

# Biological target: AgLsb4
# Experiment: as above
# Outline: as §1
row,Binder,SPOT peptide array binding signal intensity
1,B2,72
2,B3,112

# Biological target: AgMyo5
# Experiment: as above
# Outline: as §1
row,Binder,SPOT peptide array binding signal intensity
1,B2,2.5
2,B3,2.5

# Biological target: AgNbp2
# Experiment: as above
# Outline: as §1
row,Binder,SPOT peptide array binding signal intensity
1,B2,123
2,B3,107

# Biological target: AgRvs167
# Experiment: as above
# Outline: as §1
row,Binder,SPOT peptide array binding signal intensity
1,B2,0.667
2,B3,0.5

# Biological target: AgSho1
# Experiment: as above
# Outline: as §1
row,Binder,SPOT peptide array binding signal intensity
1,B2,31
2,B3,67.5

# Biological target: AgSla1-D1-D2
# Experiment: as above
# Outline: as §1
row,Binder,SPOT peptide array binding signal intensity
1,B2,178
2,B3,116

# Biological target: AgSla1-D3
# Experiment: as above
# Outline: as §1
row,Binder,SPOT peptide array binding signal intensity
1,B2,7.25
2,B3,7.5

# Biological target: CaAbp1-D1
# Experiment: as above
# Outline: as §1
row,Binder,SPOT peptide array binding signal intensity
1,B2,887
2,B3,520

# Biological target: CaAbp1-D2
# Experiment: as above
# Outline: as §1
row,Binder,SPOT peptide array binding signal intensity
1,B2,550
2,B3,362

# Biological target: CaBbc1
# Experiment: as above
# Outline: as §1
row,Binder,SPOT peptide array binding signal intensity
1,B2,346
2,B3,304

# Biological target: CaBem1-D1
# Experiment: as above
# Outline: as §1
row,Binder,SPOT peptide array binding signal intensity
1,B2,40.5
2,B3,83

# Biological target: CaBzz1-D1
# Experiment: as above
# Outline: as §1
row,Binder,SPOT peptide array binding signal intensity
1,B2,134
2,B3,131

# Biological target: CaBzz1-D2
# Experiment: as above
# Outline: as §1
row,Binder,SPOT peptide array binding signal intensity
1,B2,174
2,B3,128

# Biological target: CaCyk3
# Experiment: as above
# Outline: as §1
row,Binder,SPOT peptide array binding signal intensity
1,B2,169
2,B3,39

# Biological target: CaFus1
# Experiment: as above
# Outline: as §1
row,Binder,SPOT peptide array binding signal intensity
1,B2,734
2,B3,724

# Biological target: CaHof1
# Experiment: as above
# Outline: as §1
row,Binder,SPOT peptide array binding signal intensity
1,B2,1
2,B3,1.5

# Biological target: CaHse1
# Experiment: as above
# Outline: as §1
row,Binder,SPOT peptide array binding signal intensity
1,B2,35.2
2,B3,13.2

# Biological target: CaLsb1
# Experiment: as above
# Outline: as §1
row,Binder,SPOT peptide array binding signal intensity
1,B2,1.5
2,B3,0.25

# Biological target: CaLsb4
# Experiment: as above
# Outline: as §1
row,Binder,SPOT peptide array binding signal intensity
1,B2,193
2,B3,58.5

# Biological target: CaMyo5
# Experiment: as above
# Outline: as §1
row,Binder,SPOT peptide array binding signal intensity
1,B2,2
2,B3,4.5

# Biological target: CaNbp2
# Experiment: as above
# Outline: as §1
row,Binder,SPOT peptide array binding signal intensity
1,B3,464

# Biological target: CaRvs167
# Experiment: as above
# Outline: as §1
row,Binder,SPOT peptide array binding signal intensity
1,B3,8.67

# Biological target: CaRvs167-3
# Experiment: as above
# Outline: as §1
row,Binder,SPOT peptide array binding signal intensity
1,B3,80.2

# Biological target: CaSho1
# Experiment: as above
# Outline: as §1
row,Binder,SPOT peptide array binding signal intensity
1,B3,430

# Biological target: CaSla1-D1-D2
# Experiment: as above
# Outline: as §1
row,Binder,SPOT peptide array binding signal intensity
1,B3,87.5

# Biological target: CaSla1-D3
# Experiment: as above
# Outline: as §1
row,Binder,SPOT peptide array binding signal intensity
1,B3,≤ 0

# Biological target: ScAbp1
# Experiment: as above
# Outline: as §1
row,Binder,SPOT peptide array binding signal intensity
1,B3,284

# Biological target: ScBbc1
# Experiment: as above
# Outline: as §1
row,Binder,SPOT peptide array binding signal intensity
1,B3,18.2

# Biological target: ScBem1-D1
# Experiment: as above
# Outline: as §1
row,Binder,SPOT peptide array binding signal intensity
1,B3,173

# Biological target: ScBzz1-D1
# Experiment: as above
# Outline: as §1
row,Binder,SPOT peptide array binding signal intensity
1,B3,30.5

# Biological target: ScBzz1-D2
# Experiment: as above
# Outline: as §1
row,Binder,SPOT peptide array binding signal intensity
1,B3,104

# Biological target: ScCyk3
# Experiment: as above
# Outline: as §1
row,Binder,SPOT peptide array binding signal intensity
1,B3,108

# Biological target: ScFus1
# Experiment: as above
# Outline: as §1
row,Binder,SPOT peptide array binding signal intensity
1,B3,282

# Biological target: ScHof1
# Experiment: as above
# Outline: as §1
row,Binder,SPOT peptide array binding signal intensity
1,B3,4

# Biological target: ScHse1
# Experiment: as above
# Outline: as §1
row,Binder,SPOT peptide array binding signal intensity
1,B3,1890

# Biological target: ScLsb1
# Experiment: as above
# Outline: as §1
row,Binder,SPOT peptide array binding signal intensity
1,B3,14.5

# Biological target: ScLsb2
# Experiment: as above
# Outline: as §1
row,Binder,SPOT peptide array binding signal intensity
1,B3,1

# Biological target: ScLsb3
# Experiment: as above
# Outline: as §1
row,Binder,SPOT peptide array binding signal intensity
1,B3,248

# Biological target: ScLsb4
# Experiment: as above
# Outline: as §1
row,Binder,SPOT peptide array binding signal intensity
1,B3,4.5

# Biological target: ScMyo3
# Experiment: as above
# Outline: as §1
row,Binder,SPOT peptide array binding signal intensity
1,B3,0.5

# Biological target: ScMyo5
# Experiment: as above
# Outline: as §1
row,Binder,SPOT peptide array binding signal intensity
1,B3,2

# Biological target: ScNbp2
# Experiment: as above
# Outline: as §1
row,Binder,SPOT peptide array binding signal intensity
1,B3,308

# Biological target: ScPex13
# Experiment: as above
# Outline: as §1
row,Binder,SPOT peptide array binding signal intensity
1,B3,≤ 0

# Biological target: ScRvs167
# Experiment: as above
# Outline: as §1
row,Binder,SPOT peptide array binding signal intensity
1,B3,16.3

# Biological target: ScSho1
# Experiment: as above
# Outline: as §1
row,Binder,SPOT peptide array binding signal intensity
1,B3,992

# Biological target: ScSla1-D1-D2
# Experiment: as above
# Outline: as §1
row,Binder,SPOT peptide array binding signal intensity
1,B3,1000

# Biological target: ScSla1-D3
# Experiment: as above
# Outline: as §1
row,Binder,SPOT peptide array binding signal intensity
1,B3,20

# Biological target: SpAbp1-D1
# Experiment: as above
# Outline: as §1
row,Binder,SPOT peptide array binding signal intensity
1,B3,152

# Biological target: SpBbc1
# Experiment: as above
# Outline: as §1
row,Binder,SPOT peptide array binding signal intensity
1,B3,7

# Biological target: SpBzz1-D1
# Experiment: as above
# Outline: as §1
row,Binder,SPOT peptide array binding signal intensity
1,B3,609
